# Assay outcomes as filed in PubChem BioAssay.
# An excerpt weighted towards active compounds, which were near 5.9% of everything screened.
# LANA-H2B inh – blocks KSHV LANA binding to histone H2A/H2B; cell-free LANA-H2A/H2B peptide, fluorescence polarization; inhibition, % (test concentration not listed); Q9QR71; 0.6% of 320,000 active; AID 2629; in the data active means inhibition mostly above about 10%, no sharp cut-off; inactive means mostly below about 6.7%
# PRMT1 FP inh – inhibitors of human PRMT1 | Q99873 | recombinant PRMT1, activity-based probe fluorescence polarization | inhibition, % at 2.79 µM | 1.3% of 370,000 active | AID 652257;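 active means inhibition above about 21% made by adding two undisclosed values, limit read from the data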
# rCAG binder – binds r(CAG) RNA repeats; inhibition, % at 3 µM; 1.3% of 370,000 active; r(CAG) RNA repeat, TO-PRO-1 dye displacement fluorescence; AID 651821;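 active means inhibition above the plate cutoff, the mean of all test compounds on that plate plus 3 SD, cut at about 35% in these data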;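 further: higher means more dye released from RNA so lower well fluorescence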
# Rtt109 HAT inh – blocks Candida albicans Rtt109/Vps75 acetyltransferase activity; Q5AAJ8; 0.16% of 330,000 active; purified Rtt109/Vps75, ThioGlo CoA-SH fluorescence, 4 h; inhibition, % at 34.9 µM; AID 540336;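 active means inhibition of at least 50% in every replicate; inconclusive means best replicate reaches 50% inhibition but some replicates fall short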
# ALR H2O2 inh – human ALR oxidase inhibition via reduced H2O2 | 3.8% of 290,000 active | P55789 | inhibition, % (no concentration beside the values) | purified ALR, DTT oxidation, H2O2 HRP-luminol luminescence | AID 485317;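 active means mean replicate inhibition above about 79%, with every replicate also reaching it, limit read from the data; inconclusive means only one of the two criteria met; inactive means mean below limit and not every replicate reaching it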
# ABHD5 PLIN5 PPI – inhibitors of human ABHD5-perilipin-5 interaction | Q00G26+Q8WTS1 | AID 602281 | inhibition, % at 4 µM | 0.78% of 360,000 active | Split G. princeps luciferase complementation, luminescence, 4 h;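 active means inhibition above the mean inhibition across every tested compound plus 3 SD, cut at about 22% in these data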
# Target sequence (Q00G26 whole entry, looked up): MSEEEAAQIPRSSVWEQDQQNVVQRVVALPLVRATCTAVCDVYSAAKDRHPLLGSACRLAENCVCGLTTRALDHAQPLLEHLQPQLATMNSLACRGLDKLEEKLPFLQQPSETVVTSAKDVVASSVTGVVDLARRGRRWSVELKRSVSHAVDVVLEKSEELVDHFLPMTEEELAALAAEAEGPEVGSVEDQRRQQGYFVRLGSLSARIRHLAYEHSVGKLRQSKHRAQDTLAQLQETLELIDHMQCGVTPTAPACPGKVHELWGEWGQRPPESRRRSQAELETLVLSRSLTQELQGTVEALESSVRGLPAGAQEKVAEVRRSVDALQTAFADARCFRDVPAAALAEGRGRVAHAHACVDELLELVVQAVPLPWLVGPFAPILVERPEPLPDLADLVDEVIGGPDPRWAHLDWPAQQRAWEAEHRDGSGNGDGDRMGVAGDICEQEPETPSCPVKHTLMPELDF
# Target sequence (Q8WTS1 whole entry, looked up): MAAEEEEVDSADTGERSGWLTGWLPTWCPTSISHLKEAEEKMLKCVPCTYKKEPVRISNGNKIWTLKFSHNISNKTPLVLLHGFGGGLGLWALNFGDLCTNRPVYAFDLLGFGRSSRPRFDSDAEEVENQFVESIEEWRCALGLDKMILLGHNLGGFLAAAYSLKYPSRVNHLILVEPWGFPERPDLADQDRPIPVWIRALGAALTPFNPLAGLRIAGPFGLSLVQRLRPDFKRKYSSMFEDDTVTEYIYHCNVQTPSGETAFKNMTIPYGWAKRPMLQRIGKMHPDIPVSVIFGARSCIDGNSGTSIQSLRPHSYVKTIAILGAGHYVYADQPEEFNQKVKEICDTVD
# PRMT1 inh conf – confirmation of human PRMT1 inhibitors. shares compounds with PRMT1 FP inh. recombinant His-PRMT1, activity-based probe fluorescence polarization. inhibition, % at 2.79 µM. 42% of 3,300 active;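 active means mean inhibition across replicates above the hit cutoff derived for the earlier primary screen, cut at about 22% in these data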
# Numbers stand for hits; . = inactive; ? = inconclusive; / = not tested or not shown.
SMILES,LANA-H2B inh,PRMT1 FP inh,rCAG binder,Rtt109 HAT inh,ALR H2O2 inh,ABHD5 PLIN5 PPI,PRMT1 inh conf
Cc1cc(NC(=O)c2csc([C@@H]3O[C@H](CO)[C@H](O)[C@H](O)[C@H]3O)n2)n(C)n1,/,.,.,/,/,.,/
Oc1c(C=Nc2cccnc2)sc2ccccc12,.,65,.,.,.,.,45
COc1ccc(Cl)cc1C(=O)NC1CC(C)(C)NC(C)(C)C1,/,.,.,/,/,.,/
Cc1cccc(S(=O)(=O)NC(=O)C2(C)CCN2C(=O)CC2CCCCC2)c1 (stereo not drawn),/,.,.,/,/,.,/
CC(=O)Nc1ccc(SCC(=O)NC(=O)c2ccc(S(=O)(=O)N(C)C)cc2)cc1,.,50,.,?,99,.,43
N#Cc1c(SCc2c(Cl)cccc2Cl)nc(N)[nH]c1=S,11,43,.,.,?,.,.
CCOc1ccccc1C(=O)NC(C(=O)OCn1nnc2ccccc2c1=O)C(C)C (stereo not drawn),/,.,.,/,/,.,/
N=c1c2c(-c3ccccc3)c(-c3ccccc3)n(CCc3ccccc3)c2ncn1CCO,/,.,.,/,/,/,/
CCN1CCN(c2ccc(S(=O)(=O)N3CCCCC3)cc2NC(=O)c2ccc([N+](=O)[O-])s2)CC1,.,.,.,.,.,.,/
O=C(Nc1c(-c2ccc(Cl)cc2)[nH][nH]c1=O)c1ccc(Br)cc1,/,.,.,/,/,.,/
O=C(C[C@@H]1C=C[C@@H](NC(=O)C2CC2)[C@@H](CO)O1)NCc1ccccc1Cl,/,.,.,/,/,.,/
O=C1CSC(=S)N1N=Cc1ccccc1O,/,53.1,.,.,/,.,73.6
NC(=O)C1CCN(C2CC(=O)NC2=O)CC1 (stereo not drawn),.,64,.,.,.,.,.
O=C(CSc1nnc(-c2ccccc2O)o1)N1CCOCC1,/,.,.,.,/,.,/
Cc1ccc2cc(CN(Cc3ccco3)C(=O)c3cccs3)c(=O)[nH]c2c1,.,30,.,.,.,.,.
Cc1ccc2oc(C(=O)N(C)Cc3ccc(C)o3)c(C)c2c1,.,51,.,.,.,.,64
O=S(=O)(CCSc1ccccn1)c1nc2ccccc2s1,.,26,.,.,.,.,.
COc1ccc(Cc2c(O)nc(SCC(=O)N3CCCCCC3)[nH]c2=O)cc1,.,.,.,.,.,.,/
Cn1c(=O)[nH]c(=O)c2c1nc(SCCN1CCCCC1)n2CCCc1ccccc1,.,57,.,?,.,.,46
COc1ccc(/C=N/NC(=O)c2cc(-c3ccccc3)nc3ccccc23)c(C(=O)O)c1OC,.,.,.,.,.,.,/
O=C1CC(N2CCCN(C3CC(=O)N(c4ccc(F)cc4)C3=O)CC2)C(=O)N1c1ccc(F)cc1 (stereo not drawn),.,78.2,.,.,.,.,.
CCOc1ccc(N2C(=O)CC(NCC#N)C2=O)cc1 (stereo not drawn),.,33,.,.,.,.,46
O=C(CSc1nnnn1-c1ccccc1)Nc1ccc(N2CCOCC2)cc1,.,.,.,.,.,.,/
COc1ccc(-c2csc(N3CCN(C(=O)c4ccco4)CC3)n2)cc1,.,.,.,.,.,.,/
COC(=O)[C@]12C[C@H](CC(=O)NCC34CC5CC(CC(C5)C3)C4)C(=O)N(Cc3ccco3)C1=C[C@H](C(C)C)O[C@@H]2C1CC1,/,.,.,/,/,/,/
SMILES,LANA-H2B inh,PRMT1 FP inh,rCAG binder,Rtt109 HAT inh,ALR H2O2 inh,ABHD5 PLIN5 PPI,PRMT1 inh conf
CCOC(=O)c1c(C)oc2c1c(CN1CCN(C(=O)OCC)CC1)c(O)c1ccccc12,/,.,.,.,/,.,/
COc1cc(O)c(C=NN2C(=O)CSC2=S)c(OC)c1,/,26.6,.,/,/,.,32.4
CN1CCN(C(=S)c2ccc([N+](=O)[O-])cc2)CC1,.,36,.,.,.,.,45
COc1ccc(C(CC(=O)NCc2ccccc2)Sc2n[nH]c(-c3ccc(Cl)cc3)n2)cc1 (stereo not drawn),.,.,.,.,.,.,/
Cc1[nH]c(=O)nc(SCc2cccc(Cl)c2)c1C#N,.,.,.,.,.,.,/
CCc1ccc(-c2csc3[n+]2CCN3C(C)=O)cc1,.,71.6,.,.,98.9,.,46.1
Cc1cc(C)nc(Sc2ncnc(N)c2[N+](=O)[O-])n1,.,47,.,.,.,.,.
Cc1ccc(N2CC(C(=O)OCC(=O)c3ccc([N+](=O)[O-])cc3)CC2=O)cc1 (stereo not drawn),.,29,.,.,/,.,48
COc1ccc(CNC(=O)CSc2nccn(-c3ccc(F)c(F)c3)c2=O)cc1,/,33,.,.,/,.,27
CC[C@@H](C)[C@H](NC(=O)OCc1ccccc1)c1nnc([C@@H](NC(=O)OCc2ccccc2)[C@@H](C)CC)o1,.,.,.,.,.,.,/
CCc1nc2ccc(C(=O)N(CC)CCN(C)C)cn2c1N(C)C(=O)C1CCCCC1,/,.,.,/,/,.,/
